Results as given in PubChem BioAssay (NCI).
This is part of a sample that, as a whole, favours compounds with a hit. Of some 83,000 tested, about 20% had one in any assay.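 Treatment: one concentration, 48 hours, 96-well format. Scoring: percent growth, with anything below 10 considered active.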 A number with no mark means an inactive call. Activity calls are given as the source filed them.

Assays:
Test in all cases: NCI-60 one-dose screen, 48 h (100 = growth as untreated, 0 = no growth, -100 = all killed)
Details in all cases: 10 µM unless noted
NCI-H23 lung = tested on: NCI-H23 lung
NCI-H226 lung = tested on: NCI-H226 lung
NCI-H322M lung = tested on: NCI-H322M lung
HOP-62 NSCLC = tested on: HOP-62 NSCLC
NCI-H460 lung = tested on: NCI-H460 lung
HOP-92 NSCLC = tested on: HOP-92 NSCLC
NCI-H522 lung = tested on: NCI-H522 lung
A549/ATCC NSCLC = tested on: A549/ATCC NSCLC
786-0 renal = tested on: 786-0 renal
COLO 205 colon = tested on: COLO 205 colon
DU-145 prostate = tested on: DU-145 prostate
K-562 leukemia = tested on: K-562 leukemia
MALME-3M melanoma = tested on: MALME-3M melanoma
MDA-MB-231 breast = tested on: MDA-MB-231 breast
RXF 393 renal = tested on: RXF 393 renal
SF-268 CNS = tested on: SF-268 CNS
SF-295 CNS = tested on: SF-295 CNS
SF-539 CNS = tested on: SF-539 CNS
UACC-257 melanoma = tested on: UACC-257 melanoma
M14 melanoma = tested on: M14 melanoma

Structure (SMILES)	growth (NCI-H23 lung)	growth (NCI-H226 lung)	growth (NCI-H322M lung)	growth (HOP-62 NSCLC)	growth (NCI-H460 lung)	growth (HOP-92 NSCLC)	growth (NCI-H522 lung)	growth (A549/ATCC NSCLC)	growth (786-0 renal)	growth (COLO 205 colon)	growth (DU-145 prostate)	growth (K-562 leukemia)	growth (MALME-3M melanoma)	growth (MDA-MB-231 breast)	growth (RXF 393 renal)	growth (SF-268 CNS)	growth (SF-295 CNS)	growth (SF-539 CNS)	growth (UACC-257 melanoma)	growth (M14 melanoma)
COc1cc(NC(C)CCCNC(C)C)c2ncccc2c1OC (stereo not given)	89.5%	95%	99.7%	98.3%	98.6%	74.6%	69.6%	102%	86.8%	90.6%	113%	104%	105%	89%	95%	105%	99.9%	85.6%	107%	
Brc1ccc2[nH]cc(-c3nonc3-c3c[nH]c4ccccc34)c2c1	45.2%	66.7%	30.9%	43.4%	12.2%	32.1%	13.6%	35.9%	67.3%	36.3%	44.6%	10.4%	56.8%	11.6%	77.6%	44.9%	33.3%	59.9%	56.9%	
COc1cnc2c(c1)C(=O)c1c-2n(CCCNCCO)c(=O)c2ccncc12	1.25% (active)	-43.9% (active)	-2.47% (active)	9.4% (active)	-41.6% (active)	20.8%	-30.2% (active)	7.92% (active)	12.3%	-15.7% (active)	3.45% (active)	5.84% (active)	-30.4% (active)	6.98% (active)	-11.1% (active)	14.8%	6.34% (active)	-15.2% (active)	-19.3% (active)	-1.26% (active)
CC(C)NC1CCC(Nc2ccnc3cc(Cl)ccc23)CC1 (stereo not given)	101%	83.6%	88.2%	78.1%	101%	46.8%	78.5%	91.1%	90.4%	69.3%	111%	56.3%	85.4%	76.5%	49.2%	99.6%	96.6%	97.5%	88.6%	93.2%
O=C(Cn1c(=O)sc2nc3ccccc3nc21)Nc1ncc(Cc2cccc(Cl)c2Cl)s1	97.1%	86.5%	97.1%	97.2%	104%	100%	82.5%	99.6%	99.8%	95.6%	112%	102%	117%	90.6%	109%	94.4%	102%	98.7%	107%	
Fc1cccc(CNc2c3ccccc3nc3ccccc23)c1F	60.6%	72.9%	63.4%	72.7%	48%	2.67% (active)	53.8%	56.7%	65.4%	40.9%	76.7%	43.4%	94.1%	58.2%	59.5%	83.4%	53.7%	55.5%	92.9%	
C=CCc1c(O)c(C(=O)/C=C/c2ccc(Cl)cc2)c(OC)c2ccoc12	57.1%	28.7%	75.8%	85.4%	49.8%	48.6%	35.7%	47.3%	78%	73.7%	78.5%	47.2%	34.6%	49.4%	21.9%	53.8%	33.1%	50.7%	39.4%	
O=C1COCCN1c1ccc(Nc2nc(Cl)nc(OCc3cn(Cc4ccccc4)nn3)n2)cc1	87.2%	95.1%	98.2%	87.5%	107%	82.5%	76.5%	95.7%	101%	105%	90.5%	33.2%	96.1%	95.4%	90.7%	80.9%	102%	98.2%	84.4%	76.1%
